Assay results taken from PubChem BioAssay AID651661 (Broad Institute, 2012).
Several values for one entry are separate records, joined by “and”; a condition that tells them apart may be missing. Equal entries are not always repeated. In all, about 350,000 compounds went through this assay and about 2,300 (0.66%) were called active. The sample holds actives, similar compounds and a random draw of the others, so the mix is not that of the screen.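 How the source made its calls: active means mean inhibition of at least 50% after viability correction, with every replicate also passing that limit; inconclusive means mean reaches 50% but only one of two replicates passes; inactive means the rest.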

assay: blockers of EWS/Fli transcriptional output – A673 cells, NR0B1 luciferase, luminescence, MLPCN library, primary screen (AID 651661); conditions: A673 NR0B1-luciferase reporter, viability-normalised; at 12.6 µM; active compounds read high;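 further: firefly luciferase signal divided by Alamar Blue viability fluorescence both relative to DMSO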

Compound | inhibition
COc1cc(OC)cc(C(=O)NCCN2CCC3(CC2)C(=O)NCN3c2ccccc2)c1 | -1.8% (inactive)
Cc1nc2ccc(N3CCN(C)CC3)cc2nc1C | 1.28% (inactive)
CCOC(=O)[C@]12Cc3ccccc3[C@H]1N(C1CCCCC1)C(=O)c1cc(OC)ccc12 | 56.3% (active)
O=C(NCC1=C(c2ccc3ccccc3c2)C[C@@H]2CC[C@H]1N2Cc1ccco1)c1cccs1 | 2.23% (inactive)
C[C@H]1CN([C@@H](C)CO)C(=O)CCCn2nncc2CO[C@H]1CN(C)C(=O)Oc1cccc2ccccc12 | -6.63% (inactive) and -4.29% (inactive) and 4.35% (inactive)
CC(=O)NCC1=C(c2ccc3ccccc3c2)C[C@@H]2CC[C@H]1N2Cc1ccco1 | 9.45% (inactive)
C[C@]12CC[C@H](O)C[C@H]1CC[C@@H]1C2CC[C@]2(C)[C@@H](C3=CC(=O)OC3)[C@@H](O)C[C@]12O (stereo not given in full) | 64.9% (active)
OC[C@@H]1[C@H]2c3ccccc3NC[C@H]2N1Cc1cccnc1 | 3.74% (inactive)
C[C@@H]1CN([C@H](C)CO)C(=O)CCCn2cc(nn2)CO[C@@H]1CN(C)C(=O)Oc1cccc2ccccc12 | 4.15% (inactive)
CCN(CC)C(=O)[C@@H]1C=C2c3cccc4[nH]c(Br)c(c34)C[C@H]2N(C)C1 | -3.36% (inactive)
CCOC(=O)[C@]12Cc3cc(OC)ccc3[C@H]1N(C(C)C)C(=O)c1ccccc12 | 16.8% (inactive)
CN(C)CC1Oc2ccccc2OC1(O)c1ccccc1 (stereo not given) | 55.9% (active)
COC(=O)[C@H]1[C@H](CO)[C@H]2Cn3c(ccc(-c4cccc(F)c4)c3=O)[C@@H]1N2Cc1ccccc1 | -28.1% (inactive)
O=C(NC[C@@H]1CC[C@H]2NC[C@H]2O1)C1CCCC1 | -22.4% (inactive)
CC1C(=O)OC2CCN3CC=C(COC(=O)C(C)(O)C1(C)O)C23 (stereo not given) | 0.572% (inactive)
Brc1ccc2c(c1)CNCc1cnnn1-2 | -10.6% (inactive)
O=C(O)COc1ccccc1/C=C1\C(=O)NC(=O)N(CCC2=CCCCC2)C1=O | 2.19% (inactive)
O=C1NC(=O)N(Cc2ccco2)C(=O)/C1=C\c1ccc(-c2ccc(F)cc2)o1 | 20% (inactive)
CCC(C)NC1(c2ccccc2)CCCCC1 (stereo not given) | -1.85% (inactive)
O=c1[nH]c2ccccc2n1C1CCN(C(c2ccccc2)c2nnnn2Cc2ccccc2)CC1 (stereo not given) | 21.9% (inactive)
O=C1NC(=O)N(CCc2ccc(F)cc2)C(=O)/C1=C/C=C/c1ccccc1 | 66.1% (active)
COc1ccc(C#Cc2ccc([C@H]3[C@H](CO)N4CCCCN(C(=O)Cc5ccccc5)C[C@@H]34)cc2)cc1 | -12.7% (inactive)
C[C@]12CCC3C(CC[C@H]4C[C@@H](O)CC[C@]34C)C1CC[C@@H]2O (stereo not given in full) | -5.07% (inactive)
Cc1cc(N2CCNC[C@@H]2C)ccc1N1CC[C@H](O)C1 | -8.38% (inactive)
O=C(O)[C@@H]1[C@@H](CO)[C@@H]2Cn3c(ccc(-c4ccccc4F)c3=O)[C@H]1N2C(=O)c1cccnc1 | -3.75% (inactive)
COc1cccc(-c2nc3ccc(N4CCN(C)CC4)cc3[nH]2)c1 | 54% (active)
COC1C(O)C(C)OC(OC2CCC3(C=O)C(CCC4C3CCC3(C)C(C5=CC(=O)OC5)CCC43O)C2)C1O (stereo not given) | 61.9% (active)
O=c1[nH]c2ccccc2n1C1CCN(C(c2ccnc3ccccc23)c2nnnn2Cc2ccccc2)CC1 (stereo not given) | 6.09% (inactive)
COC(=O)C[C@@H]1CC[C@@H]2NC[C@@H](O)COC[C@H]2O1 | -11.3% (inactive)
C[C@]12CCC3C(CC[C@H]4C[C@@H](O)CC[C@]34C)C1C[C@@H](O)[C@H]2O (stereo not given in full) | 0.611% (inactive)
